Screening results deposited in PubChem by National Center for Advancing Translational Sciences (NCATS).
DT40 TDP1 CPT: qHTS for Inhibitors of human tyrosyl-DNA phosphodiesterase 1 (TDP1): qHTS in cells in presence of CPT; chicken DT40 Tdp1-/-;hTDP1 cells + 20 nM CPT, ATP luminescence, 48 h; AID 686979, 2013; Potency, µM (series often up to 46.2 µM), usual class: inhibitors; hit rate 12% among 420,000; note: nearly all actives have a fitted effect of over 55% in size
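Cell growth measured by CellTiter-Glo luminescence after a minimum 48 h, 37 C compound exposure with 20 nM CPT in Tdp1-knockout DT40 cells stably expressing hTDP1, seeded 400/well; qHTS titration format.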
TDP1 cell noCPT: qHTS for Inhibitors of human tyrosyl-DNA phosphodiesterase 1 (TDP1): qHTS in cells in absence of CPT. hit rate 15% among 420,000. Potency, µM (series often up to 46.2 µM), hits mostly inhibitors. DT40 Tdp1-/- hTDP1 cells, no CPT, ATP luminescence, 48 h; note: nearly all actives have a fitted effect of over 55% in size
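Compound effects on proliferation are scored in DT40 Tdp1-/-;hTDP1 cells in the absence of CPT. ATP levels (CellTiter-Glo luminescence) are recorded after a ≥48 hr, 37 °C incubation.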
Six1-Eya2 blk: qHTS Assay for Inhibitors of the Six1/Eya2 Interaction; hit rate 0.56% among 360,000; AlphaScreen GST-Six1/His-Eya2 binding, biochemical; stronger effect = lower value; Homeobox protein SIX1 (Homo sapiens) + Protein phosphatase EYA2 (Homo sapiens), …; activity change, % (concentration not given with the values); in the data active = activity change below about -65%; inconclusive = mostly about -30% to -63%
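Six1/Eya2 binding was read as AlphaScreen signal after compounds were pinned into GST-Six1 plus His-tagged Eya2 (5X stock 250/500 nM) in pH 8.0 Tris/NaCl/TCEP buffer, beads added, then incubated 1 h, 37 C, dark.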
TDP1 block: qHTS Assay for Inhibitors of Tyrosyl-DNA Phosphodiesterase (TDP1); Tyrosyl-DNA phosphodiesterase 1 (Homo sapiens), Q9NUW8; recombinant TDP1, AlphaScreen DNA substrate cleavage; Potency, µM (top dose mostly 130 µM), usual class: inhibitors; hit rate 0.28% among 350,000; note: nearly all actives have a fitted effect of over 40% in size
Target sequence (Q9NUW8 whole entry, looked up): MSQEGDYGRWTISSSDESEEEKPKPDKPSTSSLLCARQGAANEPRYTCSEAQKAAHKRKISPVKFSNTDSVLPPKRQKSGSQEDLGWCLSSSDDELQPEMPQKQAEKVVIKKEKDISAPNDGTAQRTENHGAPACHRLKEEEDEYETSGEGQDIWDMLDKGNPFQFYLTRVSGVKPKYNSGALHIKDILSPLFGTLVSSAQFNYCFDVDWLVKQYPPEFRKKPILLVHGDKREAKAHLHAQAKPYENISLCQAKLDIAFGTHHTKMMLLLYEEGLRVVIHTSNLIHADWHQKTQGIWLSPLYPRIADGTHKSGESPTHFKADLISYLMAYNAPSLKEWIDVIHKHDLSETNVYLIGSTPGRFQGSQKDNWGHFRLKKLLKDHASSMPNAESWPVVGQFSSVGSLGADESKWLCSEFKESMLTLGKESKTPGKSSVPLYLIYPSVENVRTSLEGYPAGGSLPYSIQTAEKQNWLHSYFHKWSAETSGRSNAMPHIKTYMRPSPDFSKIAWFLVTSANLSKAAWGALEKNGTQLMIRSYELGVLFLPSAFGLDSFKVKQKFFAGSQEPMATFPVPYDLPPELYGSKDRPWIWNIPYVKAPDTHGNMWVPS
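Compounds were preincubated with Tdp1 (1 nM final) for 15 min at room temperature before substrate (15 nM final) started a 5 min reaction; beads (10 ug/ml final) were then added for 10 min before AlphaScreen detection.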
CtBP-E1A inh: qHTS Assay for Inhibitors of the CtBP/E1A Interaction | CtBP / adenovirus E1A interaction (AlphaScreen) | AlphaScreen GST-E1A/His-CtBP binding, 1536-well; stronger effect = lower value | activity change, % (test concentration not listed) | hit rate 0.49% among 340,000 | AID 651724, 2012; in the data active = activity change below about -65%; inconclusive = mostly about -30% to -63%
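AlphaScreen with 125 nM GST-E1A and 125 nM His-CtBP (5X stocks) in Tris pH 8.0, 300 mM NaCl, BSA, Tween 20, TCEP. Compounds preincubated 2 h at 37 deg C, then glutathione donor/nickel acceptor beads added for 1 h at 37 deg C in dark.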
IL1B secr inh: qHTS for Inhibitors of Inflammasome Signaling: IL-1-beta AlphaLISA Primary Screen. hit rate 4.7% among 360,000. THP-1 LPS/ATP IL-1B secretion, AlphaLISA, 16 h; stronger effect = lower value. AID 743279, 2014. activity change, % at 57.5 µM; in the data active = activity change below about -50%; inconclusive = mostly about -30% to -49%
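Secreted IL-1B measured by AlphaLISA bead assay after 16 h compound exposure of THP-1 cells; compounds (final up to 57.5 uM) added 1 h before LPS (250 ng/mL) and ATP (1.25 mM) stimulation; lower signal means less secretion.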
Large screens that a line does not name were inactive. In the library only some 18% were active in any assay of this set; here they are far more common. Unless noted, calls come from the whole dose curve; as a rule, active = well fitted curve in the direction sought with a large enough effect; inconclusive = small, poorly fitted or top-dose-only effect, or another doubt; inactive = no such curve, though single readings can be large; an effect the other way counts as inactive or inconclusive.

O=C(O)Cn1c(=O)n(Cc2ccccc2)c2ccccc21	none (no result: TDP1 block)
CC(C)(C#N)Nn1cnnc1	none
OC(COc1ccc(OCC(O)CN2CCN(Cc3ccccc3)CC2)cc1)CN1CCN(Cc2ccccc2)CC1 (stereo not drawn)	DT40 TDP1 CPT inconclusive, TDP1 cell noCPT inconclusive, IL1B secr inh inconclusive (no result: TDP1 block)
O=C(c1coc(=O)c(Br)c1)N1CCC(C(O)(c2ccccc2)c2ccccc2)CC1	DT40 TDP1 CPT 0.65µM, TDP1 cell noCPT 1.8µM
Cc1ccc2nc(N(CCN(C)C)C(=O)c3ccc4ccccc4c3)sc2c1	DT40 TDP1 CPT inconclusive, TDP1 cell noCPT inconclusive
Cc1cccc(C(=O)N2CCC(=O)N([C@H](COCc3ccc(Cl)cc3)Cc3ccccc3)CC2)c1	DT40 TDP1 CPT inconclusive, TDP1 cell noCPT inconclusive
COCCCNC(=S)N/N=C/c1ccc(O)cc1O	DT40 TDP1 CPT inconclusive, TDP1 cell noCPT inconclusive, Six1-Eya2 blk -90, CtBP-E1A inh -93 (no result: TDP1 block, IL1B secr inh)
CC(=O)CCN1C(=O)NC2(CCCc3ccccc32)C1=O (stereo not drawn)	none
CCC(=O)N1c2ccccc2C(N(C(C)=O)c2ccccc2)CC1C (stereo not drawn)	TDP1 cell noCPT inconclusive
CC(=O)N/C(=N/c1nc(C)cc(C)n1)Nc1ccc(C)cc1C	DT40 TDP1 CPT inconclusive, TDP1 cell noCPT inconclusive (no result: TDP1 block)
Cc1cc(C(=O)NCc2cccc(Br)c2)c2c(C)nn(-c3ccccc3)c2n1	none (no result: Six1-Eya2 blk, CtBP-E1A inh, IL1B secr inh)
O=C(C1=C(c2ccccc2)C(=O)c2ccccc2C1=O)c1ccccc1	DT40 TDP1 CPT 2.06µM, TDP1 cell noCPT 2.91µM, Six1-Eya2 blk inconclusive, IL1B secr inh -103.8
CCC1=NN(S(=O)(=O)c2ccc(C)cc2)C(O)(C(F)(F)F)C1 (stereo not drawn)	none
COCCCNC(=S)N/N=C/c1ccc(OC)cc1	none (no result: IL1B secr inh)
COc1cc(Cl)c(C)cc1NC(=O)CCCN1C(=O)C(c2ccccc2)Oc2cccnc21 (stereo not drawn)	DT40 TDP1 CPT 25.9µM, TDP1 cell noCPT 20.6µM (no result: Six1-Eya2 blk, CtBP-E1A inh, IL1B secr inh)
CCCC1([C@H](O)C/C=C/[C@H]2[C@H](O)CC(=O)[C@@H]2CCCCCCC(=O)OC)CCC1	DT40 TDP1 CPT 15µM, TDP1 cell noCPT 10.6µM (no result: Six1-Eya2 blk, CtBP-E1A inh, IL1B secr inh)
CCC(C)(C)NC(=O)C1CCCN1C(=O)NC1CCCCC1 (stereo not drawn)	none
CCc1cc2c(=O)c(-c3ccc4c(c3)OCCO4)coc2cc1OC(=O)c1ccco1	DT40 TDP1 CPT inconclusive, TDP1 cell noCPT 21µM
CCOc1ccc(S(=O)(=O)N2CCCCC2)cc1NC(=O)Cc1cccs1	DT40 TDP1 CPT inconclusive, TDP1 cell noCPT 18µM
CCC(CC)C(=O)Nc1cccc(C(=O)Nc2ccc(S(=O)(=O)Nc3ccc(C)cc3)cc2)c1	DT40 TDP1 CPT 20.6µM, TDP1 cell noCPT inconclusive, IL1B secr inh inconclusive
CC(=O)Nc1ccc(S(=O)(=O)N2CN(c3ccc(C)cc3)c3nc4ccccc4nc32)cc1	DT40 TDP1 CPT inconclusive, TDP1 cell noCPT inconclusive (no result: TDP1 block)
Cc1c(NC(=O)c2ccc3c(c2)OCO3)cccc1-c1nc2ccccc2s1	TDP1 cell noCPT inconclusive
CCN(C(=O)c1cn(-c2ccc(OC)cc2)c(=O)c2ccccc12)c1cccc(Cl)c1	DT40 TDP1 CPT 16µM, TDP1 cell noCPT 16µM (no result: Six1-Eya2 blk, CtBP-E1A inh, IL1B secr inh)
Cc1ccc(Nc2c(-c3ccsc3)nc3cccc(C)n23)cc1	DT40 TDP1 CPT 16.4µM, TDP1 cell noCPT inconclusive (no result: Six1-Eya2 blk, CtBP-E1A inh, IL1B secr inh)
O=C1C=C(N2CCN(c3ccccn3)CC2)C(=O)c2c(O)ccc(O)c21	DT40 TDP1 CPT 1.46µM, TDP1 cell noCPT 4.11µM (no result: TDP1 block)
CN=C(c1ccc(C)cc1)n1c(=S)nc(-c2ccc(C)cc2)n(C)c1=S	DT40 TDP1 CPT inconclusive, TDP1 cell noCPT 18µM (no result: CtBP-E1A inh)
COC(=O)c1ccc(NC(=O)C(c2ccccc2)N2Cc3ccccc3C2=O)cc1 (stereo not drawn)	DT40 TDP1 CPT inconclusive, TDP1 cell noCPT inconclusive (no result: Six1-Eya2 blk, CtBP-E1A inh, IL1B secr inh)
